Assay outcomes from PubChem.
CF NFkB inh – inhibitors of PAF-induced NF-kB signaling, primary screen, cell-based, GFP fluorescence, uHTS; KKLEB NF-kB-GFP reporter, GFP fluorescence overnight; inhibition, % at 5 µM; 360,000 compounds, 0.86% hits;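 active = at least 50% inhibition at 5 µM, scaled per plate between neutral and stimulator controls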;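 also: PAF is a Pseudomonas aeruginosa culture filtrate used as stimulus; plate controls were PAF-stimulated DMSO wells for no effect and unstimulated DMSO wells for full effect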
EWS-Fli block – EWS/Fli-driven NR0B1 reporter inhibitors, primary screen, A673 cells, NR0B1 luciferase, luminescence, MLPCN library; viability-normalised; inhibition, % at 12.6 µM; 350,000 compounds, 0.67% hits;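 active = mean inhibition of at least 50% after viability correction, with every replicate also passing that limit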;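 also: firefly luciferase signal divided by Alamar Blue viability fluorescence both relative to DMSO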
PAX8 inh HTS – inhibitors of PAX8-driven TPO luciferase reporter, primary screen, RMG-I cells, single concentration; inhibition, % at 12.6 µM; 360,000 compounds, 1.2% hits; AID 652154, 2013; SteadyGlo, 24 h;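 active = mean replicate inhibition at least 60% with every replicate also reaching 60%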;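 also: luciferase light reporting Pax8 driven TPO promoter activity; plate controls were median of neutral control wells for no effect and mitoxantrone controls for full effect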
HIF-2a inh – HIF-2a reporter inhibitors, primary screen, luminescence, 786-0 RCC cells; 360,000 compounds, 0.72% hits; 786-0 RCC cells HIF-2a reporter, luciferase luminescence, overnight; inhibition, % at 18.8 µM;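 active = inhibition of the luminescence signal of 40% or more relative to plate controls, in a single-dose primary screen at 18.75 µM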
KKLEB cytotox – cytotoxicity in KKLEB CF airway cells, primary screen, cytotoxicity control for CF NF-kB inhibitor project, cell-based, uHTS, fluorescence assay plates | KKLEB CF airway cells viability, ATPlite luminescence, overnight; stronger effect = lower value; cells stimulated with P. aeruginosa culture filtrate | activity change (cytotoxicity), % at 5 µM | 360,000 compounds, 0.36% hits | AID 602141, 2011;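 active = corrected activity change at or below -50% at 5 µM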
CF NFkB inh conf – inhibitors of PAF-induced NF-kB signaling, retest, confirmation, cell-based, GFP fluorescence, single concentration; inhibition, % at 5 µM; KKLEB CF airway cells, overnight; AID 602472, 2012; shares compounds with CF NFkB inh; 1,300 compounds, 64% hits; in the data active = inhibition above about 40%;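 also: stimulus PAF is a Pseudomonas aeruginosa filtrate and not platelet activating factor; plate controls were DMSO wells with stimulus for no effect and unstimulated DMSO wells for full effect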
Mdm2 MdmX conf – retested Mdm2-MdmX interaction blockers, confirmation, cell-based, luminescence, single concentration, set 2 | AID 504601, 2011 | SaOS-2 split-luciferase Mdm2/MdmX complementation | shares compounds with HIF-2a inh | inhibition, % at 8 µM | 740 compounds, 99% hits;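 active = mean inhibition of the luminescence signal across two replicates at or above 26 percent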
Target sequence (O15151 whole entry, looked up): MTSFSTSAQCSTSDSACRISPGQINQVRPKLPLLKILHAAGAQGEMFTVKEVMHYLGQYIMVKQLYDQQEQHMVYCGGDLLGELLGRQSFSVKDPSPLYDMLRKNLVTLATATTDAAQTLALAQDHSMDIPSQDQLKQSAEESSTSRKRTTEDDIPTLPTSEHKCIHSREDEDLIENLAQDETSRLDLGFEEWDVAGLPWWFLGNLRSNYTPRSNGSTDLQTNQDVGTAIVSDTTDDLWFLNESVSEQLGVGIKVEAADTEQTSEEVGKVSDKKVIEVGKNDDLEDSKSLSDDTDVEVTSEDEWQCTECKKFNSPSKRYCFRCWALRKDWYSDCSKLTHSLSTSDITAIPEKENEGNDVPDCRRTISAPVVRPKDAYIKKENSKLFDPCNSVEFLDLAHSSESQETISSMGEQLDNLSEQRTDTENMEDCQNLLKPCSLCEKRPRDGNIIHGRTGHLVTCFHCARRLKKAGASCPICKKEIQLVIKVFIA
Target sequence (Q00987 whole entry, looked up): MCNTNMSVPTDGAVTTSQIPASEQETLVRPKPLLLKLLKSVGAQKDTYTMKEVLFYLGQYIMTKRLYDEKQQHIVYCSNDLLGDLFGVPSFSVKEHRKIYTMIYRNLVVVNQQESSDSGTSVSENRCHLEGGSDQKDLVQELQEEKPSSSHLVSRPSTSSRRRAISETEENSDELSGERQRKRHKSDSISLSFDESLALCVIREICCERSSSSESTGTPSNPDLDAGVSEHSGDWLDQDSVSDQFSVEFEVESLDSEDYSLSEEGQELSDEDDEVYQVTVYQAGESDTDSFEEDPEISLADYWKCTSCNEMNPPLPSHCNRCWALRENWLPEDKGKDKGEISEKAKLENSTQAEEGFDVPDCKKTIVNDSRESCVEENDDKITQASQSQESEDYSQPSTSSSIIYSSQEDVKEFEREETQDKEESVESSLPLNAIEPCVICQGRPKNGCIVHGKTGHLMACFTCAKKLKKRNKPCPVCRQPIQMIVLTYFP
HIF-2a conf – HIF-2a reporter inhibitor retest, confirmation, luminescence, 786-0 RCC cells; shares compounds with HIF-2a inh; HIF-2a luciferase reporter luminescence, overnight; inhibition, % at 18.8 µM; 1,800 compounds, 56% hits; AID 651580, 2012;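 active = mean inhibition across four replicates of at least 40 percent at the single tested concentration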
HIF-1a counter – HIF-1a luciferase reporter signal reduction – MiaPaCa-2 cells, single concentration, counter-screen for HIF-2a inhibitor project, confirmation; shares compounds with HIF-2a inh; MiaPaCa-2 HIF-1a luciferase reporter, desferoxamine, overnight; inhibition, % at 18.8 µM; 1,800 compounds, 72% hits;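 active = mean inhibition of the reporter signal across four replicates at the single tested dose of 50% or more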
DNA binder FP – DNA binders by acridine orange displacement, dose response, counter-screen for EWS/Fli inhibitor project, biochemical, fluorescence polarization, cherry-pick; shares compounds with EWS-Fli block; salmon sperm DNA acridine orange fluorescence polarization; AC35, µM (titrated, usually from 68 µM), inactives show top-dose activity change, negative = DNA binding; 640 compounds, 2% hits;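 active = fitted curve reaches a 35% signal fall AC35 below twice the sample's top valid tested dose, actives reach about 48 µM in these data; inactive = the rest, including activity in the rising direction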;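 also: lower polarization ratio signals compound binding to DNA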
An asterisk follows results filed as active; i = inactive; . = not tested or not shown. The list is not random: actives were taken first. Their share in the collection is about 2.1%.

SMILES | CF NFkB inh | EWS-Fli block | PAX8 inh HTS | HIF-2a inh | KKLEB cytotox | CF NFkB inh conf | HIF-2a conf | HIF-1a counter | DNA binder FP | others
N#CC(C#N)=C1C=CC=CN1/C(=C\c1ccco1)C(=O)c1ccc(Cl)cc1 | 85* | 86* | . | 94* | -50 | 10 | 98* | 97* | 3%
COc1cccc(-c2ccc3ncnc(NCc4cc(C)cs4)c3c2)c1 | 71* | 1 | -2 | 12 | 4 | 78* | . | . | .
O=C(C[C@H]1CC[C@@H]2[C@H](COC[C@H](O)CN2C(=O)Nc2ccc(Cl)cc2)O1)N1CCCCC1 | . | -49 | -45 | . | . | . | . | . | .
COc1ccc(/C=C/C(=O)c2cc(F)ccc2OC(=O)c2ccccc2OC)cc1OC | 71* | 59* | 85* | 76* | -23 | 43* | . | . | -4%
C[C@@H]1CCCCO[C@H](CN(C)C(=O)Nc2ccc3c(c2)OCO3)[C@@H](C)CN([C@@H](C)CO)C(=O)c2cc(NC(=O)c3ccccc3)ccc2O1 | . | -3 | -16 | . | . | . | . | . | .
Cc1cccc(/C=C(\c2nc3ccccc3[nH]2)S(=O)(=O)c2ccccc2)c1 | 55* | 71* | 106* | 88* | -25 | -179 | 92* | 105* | 4%
C=CCOc1ccccc1C(=O)/C=C1/C(=O)Nc2ccccc21 | 92* | 58* | 0 | 80* | -49 | 37 | 32 | 55* | -5%
COc1ccc(NC(=O)N(C)C[C@H]2Oc3ccc(NC(=O)CCCN(C)C)cc3C(=O)N([C@@H](C)CO)C[C@@H]2C)cc1 | . | -1 | -22 | . | . | . | . | . | .
COc1ccc(C(=O)/C=C2/C(=O)Nc3ccccc32)c(OC)c1 | 84* | 59* | 30 | 91* | -40 | 29 | 64* | 88* | .
O=C(O)c1ccc(N=NNc2cccc([N+](=O)[O-])c2)cc1 | 6 | -2 | -87 | -162 | 0 | . | . | . | .
COc1cccc(-c2cc(NC=O)c3ncc(-c4ccc(C(C)=O)cc4)n3c2)c1 | 59* | 52* | 59 | -61 | -44 | 63* | . | . | -3%
Nc1cc2c(cc1Br)[nH]c(=O)c1ccccc12 | 58* | 52* | 6 | -24 | -14 | -59 | . | . | -2%
CC(=O)Nc1cccc(-c2ccnc3c2CC(C(=O)NCc2cccnc2)O3)c1 (stereo not given) | 10 | 6 | 9 | 11 | -9 | . | . | . | .
Cc1ccccc1-c1ccc([C@H]2[C@H](CO)N3C(=O)CN(C(=O)c4ccc(F)cc4)C[C@@H]23)cc1 | . | 4 | . | . | . | . | . | . | .
COc1ccc(OC)c(-c2nnc3n2N=C(c2ccc(OC)c(OC4CCOC4)c2)CS3)c1 (stereo not given) | 54* | 59* | 97* | 20 | -10 | 65* | . | . | -2%
O=C(Cc1ccccc1)N[C@@H]1CC[C@@H](CC(=O)N2CCCCC2)O[C@@H]1CO | . | 6 | -23 | . | . | . | . | . | .
C=C(C(=O)c1ccccc1)C(C)C(=C)C(=O)c1ccccc1 | 57* | 73* | 98* | 91* | -37 | i | . | . | -5%
CC1(C)C2CC[C@]3(C)C(CC=C4[C@@H]5C[C@@](C)(CO)[C@@H](O)C[C@]5(C(=O)O)CC[C@]43C)[C@@]2(C)CC[C@@H]1O (stereo not given in full) | -25 | . | . | 4 | 6 | . | . | . | .
Cc1nc2sc(C(N)=O)c(N)c2c2c1CCCC2 | 70* | -16 | -60 | 10 | 7 | 98* | . | . | . | Mdm2 MdmX conf=92*
